According to PubChem BioAssay (NCATS):
Records with an inconclusive call do not appear. Active and inactive are the calls of the source. The call rests on the fitted dose curve; in most records, active means well fitted inhibition curve with a large enough effect; inconclusive means small, poorly fitted or top-dose-only effect; inactive means no such curve, though single readings can be large or run the other way.

Test: qHTS Screen of the MIPE 4.0 Collection Against Ewings Sarcoma (RDES) (AID 1259252); further: nearly all actives have a fitted effect of over 35% in size;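 on viability (percent of control): 100% = DMSO-treated cells and 0% = medium-only wells without cells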
Conditions: RD-ES Ewing sarcoma viability, CellTiter-Glo, 48 h; series mostly up to 45.8 µM; viability (percent of control): at the top concentration
Description: There is a large unmet medical need for treatments for Ewing sarcoma, a pediatric sarcoma. We sought to identify compounds that inhibited Ewing sarcoma cells in vitro with the goal to then test promising drugs in two drug combinations in vitro to look for synergistic drug combinations. Promising combinations would then proceed to additional validation, including in vivo testing.
Using the NCATS developed oncology compound library called the Mechanism of Interrogation Plate (MIPE), four Ewing sarcoma cell lines were evaluated (TC32, TC71, RDES, EW8). Compounds, in a 12-point titration series, were incubated with cells for 48 hours and the read out was cell viability (CellTiter-Glo from Promega). These initial experiments were used to select appropriate concentrations of each single agent for subsequent two-drug matrix combinations such that the concentrations in the matrices would span both activity and non-activity.
Cells, in the log phase of growth, were seeded in 5 uL of RPMI plus 5% FBS, […] L-glutamine, 100 U/ml penicillin and 100 ug/ml streptomycin into 1536-well solid-bottom white tissue culture treated Greiner Bio One Plates (789173-F) using a MultiDrop Combi (Thermofisher Scientific) dispenser and a small sterile cassette. One column was media alone to be used as a :"no cells" control. The plates were then covered with sterilized stainless steel gasketed lids from Kalypsys. After allowing cells to attach for 4 hours, 23 nL of test compound or control (negative control DMSO and positive control 9.2 uM Bortezomib-final) were added from a 1536-well polypropylene compound source plate to each well using a 1536 head pin tool from Kalypsys. Cells were then incubated for 48 hours at 37C, 95% relative humidity and 5% CO2. After 48 hours, plates were removed from the incubator and 3 uL of CellTiter-Glo (Promega) was added using an Aurora Flying Reagent Dispenser Bioraptor. Plates were incubated at room temperature for 10 minutes prior to reading the luminescence on the Viewlux (PerkinElmer). The relative luciferase units are used to calculate the percent activity using the activity of DMSO in the cells and no cells columns for normalization of no inhibition and full inhibition respectively.
Potency means the concentration at half of the fitted maximal effect.

Which Potency does the source give for `CCCS(=O)(=O)Nc1ccc(F)c(C(=O)c2c[nH]c3ncc(-c4ccc(Cl)cc4)cc23)c1F` here?
Its Potency is 13.2 µM (active).

Which Potency does the source give for `CC(C)(N)C(=O)N[C@H](COCc1ccccc1)C(=O)N1CCC2(CC1)CN(S(C)(=O)=O)c1ccccc12` here?
Its Potency is 20.9 µM (active).

Which Potency does the source give for `COc1ccccc1[C@H](c1cccc2ccccc12)[C@@](C)(C#N)C(=O)N1CCC(c2cccc(C(F)(F)F)c2)CC1` here?
The Potency was 13.2 µM (active).

Which Potency does the source give for `CCN(c1ccccc1)c1cc(NC)[n+](C)c(C)n1` here?
The Potency was 7.43 µM (active).

For `O=C(C=Cc1ccc(/C=C/C(=O)Nc2ccc(C3=NCCN3)cc2)cc1)Nc1ccc(C2=NCCN2)cc1`, which “viability (percent of control)” value is on record?
The value was 109% (inactive).

With `CN(C)c1ccc(Nc2nc(N)n(C(=O)c3c(F)cccc3F)n2)cc1` as the molecule, how does the Potency read?
The Potency was 5.9 µM (active).

With `NC(=O)c1cnccn1` as the molecule, how does the “viability (percent of control)” value read?
The value was 121% (inactive).

For `CC(C)OC(=O)C1=CN(C(=O)c2ccc(F)c(F)c2)CC(C)(C)c2c1[nH]c1ccccc21`, which “viability (percent of control)” value is on record?
The value was 117% (inactive).

For `CC(C)C[C@H](NC(=O)[C@@H](O)[C@H](N)Cc1ccccc1)C(=O)O`, which Potency is on record?
The Potency was 23.5 µM (active).

Which Potency does the source give for `COc1ccc2c3n(c(=NC(=O)c4cccnc4)nc2c1OC)CCN3` here?
Its Potency is 2.09 µM (active).

With `CCOc1cc(C=C2C(=O)N(c3ccccc3)N=C2C)cc(Cl)c1OCC(=O)OC` as the molecule, how does the Potency read?
Its Potency is 5.26 µM (active).

With `CCCC(CCC)C(=O)O` as the molecule, how does the “viability (percent of control)” value read?
Its value is 106% (inactive).

Which Potency does the source give for `CCc1cc(Nc2nccc(-c3c(-c4ccc(OC)c(C(=O)Nc5c(F)cccc5F)c4)nc4ccccn34)n2)c(OC)cc1N1CCC(N2CCN(S(C)(=O)=O)CC2)CC1` here?
Its Potency is 26.4 µM (active).

With `Cc1cnc(Nc2ccc(OCCN3CCCC3)cc2)nc1Nc1cccc(S(=O)(=O)NC(C)(C)C)c1` as the molecule, how does the “viability (percent of control)” value read?
The value was 94.7% (inactive).

With `CC[C@@H](C)[C@H](NC(=O)[C@H](CC1CCCCC1)NC(=O)c1ccno1)C(=O)N1CCC2(CCc3ccccc32)CC1` as the molecule, how does the “viability (percent of control)” value read?
Its value is 115% (inactive).

Which Potency does the source give for `NNCCc1ccccc1` here?
The Potency was 8.33 µM (active).

Which “viability (percent of control)” value does the source give for `NCCCC(N)(C(=O)O)C(F)F` (stereo not given) here?
Its value is 119% (inactive).

With `CNC[C@H](O)c1cccc(O)c1` as the molecule, how does the “viability (percent of control)” value read?
The value was 113% (inactive).

Which “viability (percent of control)” value does the source give for `Cc1c(C)c2c(c(C)c1O)CCC(C)(COc1ccc(CC3SC(=O)NC3=O)cc1)O2` (stereo not given) here?
The value was 119% (inactive).

Which Potency does the source give for `Cc1cc([C@@H](C)Nc2ccccc2C(=O)O)c2nc(N3CCOCC3)cc(=O)n2c1` here?
Its Potency is 3.03 µM (active).

Which “viability (percent of control)” value does the source give for `C[C@]12CC[C@H](O)CC1=CC[C@@H]1[C@H]2CC[C@]2(C)C(c3cccnc3)=CC[C@H]12` here?
The value was 111% [at 23.2 µM] (inactive).

Which “viability (percent of control)” value does the source give for `Nc1nc2c(ncn2COCCO)c(=O)[nH]1` here?
The value was 116% (inactive).

For `NCCc1ccc(O)c(O)c1`, which “viability (percent of control)” value is on record?
The value was 122% (inactive).

Which Potency does the source give for `CC(C)(Sc1ccc(CCN(CCCCC2CCCCC2)C(=O)NC2CCCCC2)cc1)C(=O)O` here?
Its Potency is 14.8 µM (active).

With `OCCn1cc(-c2cnc3nnn(Cc4ccc5ncccc5c4)c3n2)cn1` as the molecule, how does the “viability (percent of control)” value read?
Its value is 126% (inactive).

For `CC(c1cc2ccccc2s1)N(O)C(N)=O` (stereo not given), which “viability (percent of control)” value is on record?
The value was 121% (inactive).

With `O=c1ncn2nc(Sc3ccc(F)cc3F)ccc2c1-c1c(Cl)cccc1Cl` as the molecule, how does the Potency read?
The Potency was 20.9 µM (active).

For `Cc1oncc1C(=O)Nc1ccc(C(F)(F)F)cc1`, which Potency is on record?
The Potency was 8.33 µM (active).

For `CCCCCCCc1ccc(CCc2cccc(O)c2C(=O)O)cc1`, which Potency is on record?
The Potency was 18.7 µM (active).

For `N[C@@H]1CONC1=O`, which “viability (percent of control)” value is on record?
The value was 109% (inactive).

For `C1COC(NC(C2CC2)C2CC2)=N1`, which “viability (percent of control)” value is on record?
Its value is 130% (inactive).

For `COc1ccc(C2=N[C@H](c3ccc(Cl)cc3)[C@H](c3ccc(Cl)cc3)N2C(=O)N2CCNC(=O)C2)c(OC(C)C)c1`, which Potency is on record?
The Potency was 18.7 µM (active).

For `Cc1n[nH]c(C)c1Cc1sc2c(c1C(=O)N1C[C@H](O)CO1)c(=O)n(C)c(=O)n2CC(C)C`, which “viability (percent of control)” value is on record?
Its value is 111% (inactive).

Which Potency does the source give for `CCOc1ccn(-c2ccc(F)cc2)c(=O)c1C(=O)Nc1ccc(Oc2ccnc(N)c2Cl)c(F)c1` here?
The Potency was 23.5 µM (active).

With `CCn1c(-c2nonc2N)nc2cnc(Oc3cccc(NC(=O)c4ccc(OCCN5CCOCC5)cc4)c3)cc21` as the molecule, how does the Potency read?
Its Potency is 5.9 µM (active).

With `Oc1cccc(-c2nc(N3CCOCC3)c3oc4ncccc4c3n2)c1` as the molecule, how does the Potency read?
The Potency was 0.96 µM (active).

With `Cc1cc(C=c2sc3nc4ccccc4n3c2=O)c(C)n1-c1ccccc1` as the molecule, how does the “viability (percent of control)” value read?
The value was 97.5% (inactive).

Which Potency does the source give for `COc1cc2nccc(Oc3ccc(NC(=O)NC4CC4)c(Cl)c3)c2cc1C(N)=O` here?
The Potency was 0.833 µM (active).

With `CS(=O)(=O)Oc1ccc2c(NC(N)=O)c(C(=O)c3ccc(Cl)cc3Cl)oc2c1` as the molecule, how does the Potency read?
The Potency was 11.8 µM (active).

Which Potency does the source give for `CCCS(=O)(=O)Nc1ccc(F)c(C(=O)c2c[nH]c3ncc(Cl)cc23)c1F` here?
Its Potency is 14.8 µM (active).
